According to PubChem BioAssay (EPA / NIEHS):
Results filed as inconclusive are left out. Calls of active or inactive are those of the source. Rule for the calls: active = hit-call score of the fitted dose curve at least 0.9, where 1 is the maximum; inconclusive = response in the unintended direction; inactive = score below 0.9.

Key:
[1] = Tanguay_ZF_120hpf_SNOU_legacy: (Legacy) Oregon State University Tanguay Lab 120 Hour Post-fertilization zebrafish Assay for Snout Malformation (AID 2283637)
Method in brief: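 Binary snout-malformation call at 120 hpf in wild-type 5D embryos, chorion removed by pronase, under static exposure from 6 hpf at 28C (0.64% DMSO). Embryos dying by 24 or 120 hpf excluded.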

[2] = Tanguay_ZF_120hpf_JAW_legacy: (Legacy) Oregon State University Tanguay Lab 120 Hour Post-fertilization zebrafish Assay for Jaw Malformation (AID 2283638)
Method in brief: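 Wild-type 5D embryos, chorion removed at 4 hpf, dosed singly from 6 hpf; 28C static, sealed, foil-covered, to 120 hpf. Endpoint: jaw defect yes/no (brightfield); mortality excludes scoring.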

[3] = Tanguay_ZF_120hpf_OTIC_legacy: (Legacy) Oregon State University Tanguay Lab 120 Hour Post-fertilization zebrafish Assay for Otic Vesicle Malformation (AID 2283639)
Method in brief: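 Brightfield scoring at 120 hpf, binary present/absent; DMSO negative control, 5uM trimethyltin chloride positive control. Static exposure at 28C, final DMSO 0.64% (vol/vol). Dead embryos not scored for malformation.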

[4] = Tanguay_ZF_120hpf_PE_legacy: (Legacy) Oregon State University Tanguay Lab 120 Hour Post-fertilization zebrafish Assay for Pericardial Edema (AID 2283640)
Method in brief: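 Zebrafish larvae are exposed from early development to 120 hpf at 28C, with 0.64% DMSO final. Each surviving larva receives a yes/no pericardial edema call by brightfield imaging, analysed relative to the DMSO baseline.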

[5] = Tanguay_ZF_120hpf_BRAI_legacy: (Legacy) Oregon State University Tanguay Lab 120 Hour Post-fertilization zebrafish Assay for Brain Malformation (AID 2283641)
Method in brief: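 Static exposure of staged wild-type embryos until 120 hpf, kept at 28C with light excluded and final DMSO of 0.64% (vol/vol). Presence or absence of brain malformation was noted under brightfield; mortality precluded scoring.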

[6] = Tanguay_ZF_120hpf_SOMI_legacy: (Legacy) Oregon State University Tanguay Lab 120 Hour Post-fertilization zebrafish Assay for Somite Malformation (AID 2283647)
Method in brief: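 Somitogenesis defects are recorded as binary calls in whole larvae at 120 hpf after continuous static chemical exposure starting at 6 hpf in dechorionated 5D embryos. DMSO serves as negative control and baseline.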

[7] = Tanguay_ZF_120hpf_PFIN_legacy: (Legacy) Oregon State University Tanguay Lab 120 Hour Post-fertilization zebrafish Assay for Pectoral Fin Malformation (AID 2283648);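 note: each larva judged yes or no for fin defect by brightfield with dead larvae skipped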
Method in brief: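 Pectoral fin malformation was recorded as a binary endpoint at 120 hpf in wild-type Tropical 5D larvae, which had been dechorionated and exposed statically from 6 hpf at 28C in 0.64% DMSO. Dead embryos were excluded.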

[8] = Tanguay_ZF_120hpf_CFIN_legacy: (Legacy) Oregon State University Tanguay Lab 120 Hour Post-fertilization zebrafish Assay for Caudal Fin Malformation (AID 2283649)
Method in brief: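 Single dechorionated 5D wild-type embryos are dosed at 6 hpf (final DMSO 0.64%) and held statically at 28C. Caudal fin malformation is recorded as present or absent at 120 hpf under brightfield, excluding dead embryos.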

[9] = Tanguay_ZF_120hpf_PIG_legacy: (Legacy) Oregon State University Tanguay Lab 120 Hour Post-fertilization zebrafish Assay for Pigmentation Malformation (AID 2283650)
Method in brief: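 Pigment malformation recorded as a binary call at 120 hpf in zebrafish (Tropical 5D) exposed singly from 6 hpf after pronase dechorionation. Static, sealed, 28C exposure, 0.64% DMSO; mortality excludes scoring; positive-direction fit against DMSO.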

[10] = Tanguay_ZF_120hpf_CIRC_legacy: (Legacy) Oregon State University Tanguay Lab 120 Hour Post-fertilization zebrafish Assay for Circulatory Malformation (AID 2283651)
Method in brief: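 Static exposure, 6–120 hpf, 28C, sealed and dark; one dechorionated 5D embryo/well; DMSO 0.64% v/v final. Binary circulation endpoint by brightfield; dead embryos not scored.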

[11] = Tanguay_ZF_120hpf_SWIM_legacy: (Legacy) Oregon State University Tanguay Lab 120 Hour Post-fertilization zebrafish Assay for Swim Bladder Malformation (AID 2283654);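 note: swim bladder malformation in each larva scored yes or no under brightfield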
Method in brief: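 Scoring is binary for swim bladder defects at 120 hpf, by brightfield inspection of zebrafish larvae. Embryos were exposed singly from 6 hpf after pronase dechorionation, at 28C with 0.64% DMSO; mortality excluded scoring.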

[12] = Tanguay_ZF_120hpf_TRUN_legacy: (Legacy) Oregon State University Tanguay Lab 120 Hour Post-fertilization zebrafish Assay for Truncated Body (AID 2283655)
Method in brief: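 Single dechorionated zebrafish embryos received test chemical from 6 hpf in 0.64% DMSO, kept at 28C. At 120 hpf, brightfield inspection noted any truncated body.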

[13] = Tanguay_ZF_120hpf_NC_legacy: (Legacy) Oregon State University Tanguay Lab 120 Hour Post-fertilization zebrafish Assay for Notochord and Tail Malformation (AID 2283656)
Method in brief: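 Binary notochord-distortion calls, made by brightfield inspection, form the read-out; activity is fitted in the positive direction against DMSO. Exposure ran statically from 6 to 120 hpf at 28C with 0.64% DMSO.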

[14] = Tanguay_ZF_120hpf_TR_legacy: (Legacy) Oregon State University Tanguay Lab 120 Hour Post-fertilization zebrafish Assay for Touch Response (AID 2283667)
Method in brief: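 Binary touch-response endpoint in larvae at 120 hpf after static waterborne exposure from embryo stage (28°C, 0.64% DMSO vehicle, 5 uM trimethyltin chloride as positive control); embryos dead at 24 or 120 hpf excluded; fitted as gain versus DMSO.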

[15] = Tanguay_ZF_120hpf_ActivityScore_legacy: (Legacy) Oregon State University Tanguay Lab 120 Hour Post-fertilization zebrafish Assay Score for Activity (AID 2283742)
Method in brief: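 Binary scoring of mortality and morphology by brightfield at 24 and 120 hpf, summarised into one activity score from 18 components relative to DMSO. Wild-type Tropical 5D zebrafish, chorion removed at 4 hpf, static exposure 6–120 hpf, 28 °C.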

Measured: outcome

CCC(C)=NO
inactive: all assays above
